Source: PubChem BioAssay (several laboratories)
Rows were chosen to be rich in hits. Some 3% of all compounds tested hit in one or more screens of this group.
TROY NFkB inh: blocks TROY-dependent signaling in reporter cells; inhibition, % at 10 µM; hit rate 0.98% among 360,000; Q293 LMP1-TROYcd NF-kB luciferase reporter, 4 h;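 active = compounds whose plate-normalised and pattern-corrected inhibition of the luciferase reporter signal at the single screening dose is 50% or more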
LGR2 inh: blocks bursicon-induced cAMP signaling via Drosophila LGR2; hit rate 0.35% among 380,000; HEK293 LGR2, CRE-luciferase, bursicon-stimulated, 4 h; inhibition, % at 9.99 µM;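 active = drop in luminescence signal, shown as inhibition above about 50% in the replicate tests, limit read from the data, passing the limit was not always enough; inconclusive = probably only some replicates passing the limit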;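 note: agonist challenge used bursicon conditioned medium at about half maximal strength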
LMP1 NFkB inh: inhibitors of Epstein-Barr LMP1-induced NF-kappaB reporter. LMP1-induced NF-kappaB luciferase reporter cells, luminescence. inhibition, % at 12.5 µM. hit rate 0.69% among 350,000; in the data active = inhibition above about 41%; inconclusive = no clear call, values can overlap the other calls;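 note: 0% = neutral control wells and 100% = reference inhibitor control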
MITF TRPM1 inh: MITF TRPM1 promoter inhibition in SK-MEL-5 cells; SK-MEL-5 TRPM1 promoter luciferase, 24 h; inhibition, % at 12.5 µM; hit rate 0.83% among 330,000; AID 488899;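 active = mean inhibition across replicates of 60% or more, whatever share of single replicates reaches that level; inconclusive = some that reach 60%, reason not given; inactive = mean inhibition across replicates below 60%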
MITF act: increases MITF-driven TRPM1 promoter luciferase signal; activation, % at 12.5 µM; SK-MEL-5 TRPM1-promoter luciferase, 24 h; % of positive control, neutral wells = 0; hit rate 0.75% among 300,000;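 active = mean activation of at least 80% with every replicate also reaching 80%; inconclusive = mean reaches 80% but some replicate falls short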;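 note: 0% = neutral control wells and 100% = parthenolide positive control wells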
TWEAK-Fn14 inh: TWEAK-Fn14 signaling inhibition. inhibition, % at 10 µM. hit rate 2% among 360,000. AID 1159606. TWEAK-stimulated Fn14 reporter cells, luciferase luminescence, 8 h; in the data active = inhibition above about 50%
* marks the source's active call; other numbers are inactive results; ? = inconclusive; · = not tested or not shown.

SMILES	TROY NFkB inh	LGR2 inh	LMP1 NFkB inh	MITF TRPM1 inh	MITF act	TWEAK-Fn14 inh
CO[C@@H]1CN(C)C(=O)c2ccc(NC(=O)C3CC3)cc2OC[C@@H](C)N(CCc2ccccc2)C[C@@H]1C	·	15	·	·	·	·
C[C@H]1CN([C@@H](C)CO)C(=O)c2cc(NS(=O)(=O)c3ccc(F)cc3)ccc2O[C@H]1CN(C)CC1CCCCC1	·	5	·	·	·	·
CCN1CCN(C(=O)c2cc3ccc(OC)cc3[nH]2)CC1	-13	-20	-4	-96	95*	1
C[C@H](CO)N1C[C@H](C)[C@@H](CN(C)C(=O)Nc2ccccc2)Oc2ccc(NS(=O)(=O)c3cn(C)cn3)cc2CC1=O	·	-14	·	·	·	·
COc1ccc(-c2csc(NC(=O)c3ccccc3F)n2)cc1	-9	-3	-9	-5	6	7
CCOC(=O)c1c(C)nn(-c2ccc(NC(=O)c3c(C)noc3C)cc2)c1C	13	-4	4	30	-24	20
Cc1nnc(NC(=O)CSc2cn(CCNC(=O)c3ccccc3)c3ccccc23)s1	20	17	-4	·	·	25
O=C(O)c1ccc(N/N=C/c2cn(Cc3ccc(F)cc3)c3ccccc23)cc1	33	-15	-10	-18	22	52*
COc1ccc(Nc2cc(C)c3c(O)cccc3n2)cc1	9	-64	21	-137	130*	20
CC(C)C[C@@H]1CN(CCCC[C@H]2CNC(=O)C(=O)N2CCC2CCCCC2)C(=O)C(=O)N1CCC1CCCCC1	-31	-38	·	·	·	61*
Cc1ccc(Nc2cc(C)c3c(O)cccc3n2)cc1C	6	-107	3	-105	111*	-1
O=C1C(Cl)=C(NCCN2CCOCC2)C(=O)c2ccccc21	-5	0	8	69*	-65	22
CCCOc1ccc(/C=C/c2[nH]c(=O)[nH]c(=O)c2[N+](=O)[O-])cc1OCC	-6	2	-7	2	-4	10
C[C@@H]1CCCCO[C@H](CN(C)C(=O)CCC(F)(F)F)[C@H](C)CN([C@@H](C)CO)C(=O)c2cc(NS(=O)(=O)c3cccs3)ccc2O1	·	-22	·	·	·	·
Cc1ccccc1OCc1nc(-c2ccccc2)no1	-66	·	-43	-92	97*	-47
COc1ccc2c(c1)CC/C2=N\OC(=O)c1ccccc1C	-24	-12	-39	-112	117*	-38
O=C(Nc1cccc(Cl)c1)N1C[C@@H]2[C@H](c3ccccc31)[C@H](CO)N2C(=O)c1cccnc1	·	1	·	·	·	·
COc1ccc2c(c1)Cc1sc(NC(=O)c3ccco3)nc1-2	-5	·	-25	-70	65	-3
CCCN1C[C@@H](C)[C@@H](OC)CN(C)C(=O)c2cc(NS(C)(=O)=O)ccc2OC[C@@H]1C	·	-12	·	·	·	·
O=C(Nc1ccc2c(c1)OCCO2)C(c1cc2ccccc2o1)N1CCN(c2ccc(F)cc2)CC1 (centres undefined)	85*	23	·	·	·	85*
CCCCCC[n+]1ccccc1/C=C/c1ccc(N(C)C)cc1	56*	18	·	·	·	50*
O=C(NC1CCCCC1)NC1CC2CCC(C1)N2Cc1nnnn1Cc1ccc2c(c1)OCO2 (centres undefined)	·	·	1	11	-12	87*
CCC(=O)Nc1ccc(/C=C(\C(C)=O)C(=O)c2ccccc2)cc1	-5	52*	8	16	-13	13
CCCNC(=O)N1CC2(CN(C(=O)CC)C2)c2c(n(C)c3cc(OC)ccc23)[C@@H]1CO	·	1	·	·	·	·
NC1=C(Cl)C(=O)c2ccccc2C1=O	-22	-12	2	95*	-94	5
SMILES	TROY NFkB inh	LGR2 inh	LMP1 NFkB inh	MITF TRPM1 inh	MITF act	TWEAK-Fn14 inh
CCS(=O)(=O)N1CCC2(CC1)CN(C(=O)Nc1cccc(F)c1)[C@@H](CO)c1c2c2ccc(OC)cc2n1C	·	12	·	·	·	·
Nc1c(N(CCC2=CCCCC2)C(=O)COc2ccc(F)cc2Cl)c(=O)[nH]c(=O)n1Cc1ccccc1	10	-8	6	97*	-96	42
CCOc1cc(/C=C2\SC(=O)N(CC(=O)Nc3ccccc3F)C2=O)cc([N+](=O)[O-])c1O	40	7	0	11	-12	3
CCCC#Cc1ccc2c(c1)O[C@@H](CN(C)Cc1cccnc1)[C@H](C)CN([C@@H](C)CO)S2(=O)=O	·	0	·	·	·	·
O=C(O)c1ccc(-c2noc(-c3ccccc3Cl)n2)cc1	-31	?	-35	-9	13	47
Cc1ccc(-n2nnnc2C(Cl)(Cl)c2nnnn2-c2ccc(C)cc2)cc1	60*	19	-5	30	-31	-30
O=[N+]([O-])c1ccc(/C=N/N2CCCCC2)cc1	-61	-110	-58	-109	106*	-12
COc1cccc2cc(C(=O)N3CCc4ccccc43)c(=O)oc12	14	·	1	-8	11	50*
CCCC(=O)N1CC2(C1)CN(C(=O)C1CCC1)[C@H](CO)c1[nH]c3cc(OC)ccc3c12	·	-7	·	·	·	·
COc1cccc(S(=O)(=O)N[C@H]2C=C[C@@H](CC(=O)NC3Cc4ccccc4C3)O[C@H]2CO)c1	·	-10	·	·	·	·
CCCSc1nc2cc(S(=O)(=O)N3CCOCC3)ccc2n1CC	-12	-2	67*	0	4	-5
CCN(C(=O)c1cccc(NC(=O)c2ccccc2)c1)C1CCCCC1	1	9	51*	4	-3	19
O=C(C[C@H]1C=C[C@H](NC(=O)Nc2ccccc2)[C@@H](CO)O1)NCc1cccc(F)c1	·	9	·	·	·	·
NNC(=O)CN1CCCc2ccccc21	71*	-9	-28	-30	32	69*
COc1cc2c(cc1OC)C(c1ccc(Cl)cc1)=NCC2	26	-13	11	14	-13	-34
O=C(Nc1ccc(F)cc1)N[C@@H]1CC[C@@H](CCNC(=O)c2ccccc2F)O[C@@H]1CO	·	5	·	·	·	·
CC1CCc2c(sc(NC(=O)CSc3ncn[nH]3)c2C#N)C1 (centres undefined)	45	9	28	62*	·	72*
COc1cccc(C2=Cc3ccc(F)cc3C(CC(C)=O)N2c2ccc(C#CC3(O)CCCCC3)cc2)c1 (centres undefined)	-4	-19	·	·	·	65*
CS(=O)(=O)N(CC(=O)N/N=C/c1cccc2c1OCCO2)c1ccccc1Br	-7	·	-3	5	-2	-13
COc1ccc(NC(=O)N(C)C[C@@H]2Oc3ncc(-c4cccnc4)cc3C(=O)N([C@@H](C)CO)C[C@@H]2C)cc1	·	0	·	·	·	·
Cc1cccc(NS(=O)(=O)c2cc(C(=O)OC(C)C(=O)NCc3ccc4c(c3)OCO4)ccc2C)c1 (centres undefined)	29	16	5	3	-2	53*
O=C(Cn1nnc2ccccc2c1=O)N[C@@H](Cc1c[nH]c2ccccc12)C(=O)O	-15	-17	4	6	-2	5
CCOC(=O)/C(C#N)=N/Nc1ccc(S(=O)(=O)N2CCc3ccccc32)cc1	52*	19	-5	5	-4	36
CCCSc1ccc2nc(-c3ccccc3)cn2c1	78*	?	68*	79*	-78	97*
C[C@@H]1CCCCO[C@H](CN(C)S(C)(=O)=O)[C@@H](C)CN([C@H](C)CO)C(=O)c2cc(NC(=O)CCC(F)(F)F)ccc2O1	·	-8	·	·	·	·
O=C1C(SCCO)=C(SCCO)C(=O)c2ccccc21	32	19	59*	111*	-111	76*
Cc1ccc(-c2nc3nc4ccccc4nc3n2Cc2ccco2)cc1	74*	·	-9	-35	34	90*
C[C@@H]1CN([C@@H](C)CO)C(=O)c2cc(NC(=O)c3ccncc3)ccc2O[C@@H](C)CCCCO[C@@H]1CN(C)C(=O)Nc1ccc(C(F)(F)F)cc1	·	-6	·	·	·	·
CC(=Cc1ccccc1)C=C1SC(=S)N(CCCC(=O)Nc2ccc(C(=O)O)cc2)C1=O	29	-14	·	·	·	64*
